High-throughput results (PubChem BioAssay)
TDP1 cell noCPT: qHTS for Inhibitors of human tyrosyl-DNA phosphodiesterase 1 (TDP1): qHTS in cells in absence of CPT | DT40 Tdp1-/- hTDP1 cells, no CPT, ATP luminescence, 48 h | actives 15% (n = 420,000) | Potency, µM (series often up to 46.2 µM), for inactives: at the top dose activity change, negative = growth inhibition, hits mostly inhibitors | AID 686978, 2013; note: potency is the fitted concentration of half-maximal effect; % is set by controls: 0 for no effect and ±100 for the full control effect; nearly all actives have a fitted effect of over 55% in size
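Chicken DT40 Tdp1-/- cells stably complemented with human TDP1 were seeded at 400 cells/well with DMSO in place of 20 nM camptothecin. After compound pinning, cells grew at least 48 hr at 37 °C; viability read by CellTiter-Glo luminescence.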
DT40 TDP1 CPT: qHTS for Inhibitors of human tyrosyl-DNA phosphodiesterase 1 (TDP1): qHTS in cells in presence of CPT. chicken DT40 Tdp1-/-;hTDP1 cells + 20 nM CPT, ATP luminescence, 48 h. Potency, µM (highest dose often 46.2 µM), without a hit: top-dose activity change, negative = growth inhibition, actives largely listed as inhibitors. actives 12% (n = 420,000). AID 686979, 2013; note: potency is the fitted concentration of half-maximal effect; % is set by controls: 0 for no effect and ±100 for the full control effect; nearly all actives have a fitted effect of over 55% in size
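Chicken DT40 Tdp1-/- cells complemented with human TDP1, 400 cells/well, exposed to compounds plus 20 nM camptothecin for at least 48 h at 37 C; viability read as ATP content by CellTiter-Glo luminescence.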
SW480 rereplic: A quantitative high throughput screen for small molecules that induce DNA re-replication in SW480 colon adenocarcinoma cells; SW480 DNA re-replication, Hoechst DNA content imaging, 48 h; Potency, µM (highest dose often 46.1 µM), without a hit: at the highest dose re-replication activation, usual class: activators; actives 1.8% (n = 340,000); AID 624297, 2012; note: potency is the fitted concentration of half-maximal effect; % of control where 0% means no effect; nearly all actives have a fitted effect of over 55% in size
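Image-based read-out: total Hoechst fluorescence of nuclei (405 nm excitation, 500-530 nm emission), with hits raising the fraction of high-intensity nuclei. SW480 colon cells incubated 48 hr with compounds at 37 C.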
MCF10A rereplic: A quantitative high throughput screen for small molecules that induce DNA re-replication in MCF 10a normal breast cells; Potency, µM (doses to about 46.1 µM), without a hit: at the top dose activity, positive = re-replication, most hits filed as activators; MCF 10A DNA re-replication, Hoechst nuclear intensity, 48 h; AID 624296, 2012; actives 2.9% (n = 350,000); note: potency is the fitted concentration of half-maximal effect; % of control where 0% means no effect; nearly all actives have a fitted effect of over 50% in size
Chronic BCR inh: qHTS Assay to Find Inhibitors of Chronic Active B-Cell Receptor Signaling; ABC-DLBCL IkBa-CBG/CBR reporter, luminescence ratio, 4 h; actives 0.05% (n = 340,000); Potency, µM (titrated, usually from 46.1 µM), without a hit: top-dose activity change, negative = inhibition, hits mostly inhibitors; active = well fitted inhibition curve with a large enough effect in the signal ratio, with a control signal flat, not every such curve was filed as active; inconclusive = small, poorly fitted or top-dose-only effect, or effect the other way, or a change in a side signal; the % refers to the signal ratio;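 note: potency is the fitted concentration of half-maximal effect; plate controls were basal doxycycline-induced cells for no effect and cells given 10 µM MG132 for full effect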
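TMD8 human ABC-DLBCL cells with doxycycline-inducible IκBα–green luciferase fusion and unfused red luciferase, in 0.5% FBS medium; compounds up to 46 uM, 4 h at 37C. Green/red luminescence ratio, filter-overlap corrected, fitted to concentration-response curves.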
IL1B secr inh: qHTS for Inhibitors of Inflammasome Signaling: IL-1-beta AlphaLISA Primary Screen; THP-1 LPS/ATP IL-1B secretion, AlphaLISA, 16 h; active compounds read low; activity change, % at 57.5 µM; actives 4.7% (n = 360,000); in the data active = activity change below about -50%; inconclusive = mostly about -30% to -49%; note: % is set by controls: 0 for no effect and ±100 for the full control effect
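THP-1 cells pretreated 1 hr with compounds (up to 57.5 uM final), then stimulated with LPS (250 ng/mL final) plus ATP (1.25 mM final); secreted IL-1B measured by AlphaLISA after 16 hr, decreased signal indicating inhibition.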
* marks the source's active call; other numbers are inactive results; i = inactive; ? = inconclusive; / = no result given; [ ] = remark or other dose. Shown are actives, neighbours in structure and some others; about 19% of the full set was active somewhere. Unless noted, calls come from the whole dose curve; as a rule, active = well fitted curve in the direction sought with a large enough effect; inconclusive = small, poorly fitted or top-dose-only effect, or another doubt; inactive = no such curve, though single readings can be large; an effect the other way counts as inactive or inconclusive.

SMILES	TDP1 cell noCPT	DT40 TDP1 CPT	SW480 rereplic	MCF10A rereplic	Chronic BCR inh	IL1B secr inh
CCOC(=O)N1CCN(Cc2ccc3c(c2)OCO3)CC1	-14%	5%	-1%	?	-3%	-9
Cc1ccc2nc(-c3ccc(NC(=O)Cc4cccs4)cc3)[nH]c2c1	?	23µM*	?	?	25%	-19
CC(C(=O)Nc1ccccc1)n1nnc2sc3c(c2c1=O)CCCC3 (configuration not stated)	-89%	?	/	/	/	/
CC(C)(C)C(=O)Nc1c(C(=O)N2CCN(c3ccc(F)cc3)CC2)oc2ccccc12	15µM*	18µM*	/	/	/	/
CCCNc1nc(Nc2ccc(C)c(Cl)c2)c2cnn(C)c2n1	23µM*	16µM*	-9%	24%	?	22
COc1ccc(OCc2cc(C(=O)N3CCC(OC)CC3)no2)c2ccccc12	15µM*	23µM*	-1%	6%	-15%	13
Cc1c(N2C(=O)c3cccc4cccc(c34)C2=O)cnn1C	-20%	-2%	-4%	-24%	?	-15
C[C@H](CO)N1C[C@H](C)[C@H](CN(C)S(C)(=O)=O)OCc2ccccc2-c2c(n(C)c3ccccc23)C1=O	-23%	-21%	/	/	/	5
CCCCNC(=O)C1CCC(Cn2c(=O)c3sccc3n(CC(=O)Nc3ccccc3)c2=O)CC1 (configuration not stated)	?	15µM*	/	/	/	/
CCN(CC(=O)Nc1ccccc1OC)C(=O)COc1ccc2ccccc2c1	?	?	-14%	1%	-1%	4
COC(=O)[C@@]12C[C@@H](CC(=O)N3CCSCC3)C(=O)N(Cc3ccco3)C1=CCC(C)(C)C2	?	-1%	/	/	/	-14
CN(C)c1ccc([C@@H]2[C@@H]([N+](=O)[O-])[C@H]3C=Cc4ccccc4N3[C@H]2C(=O)c2ccc(Cl)cc2)cc1	7.3µM*	6.5µM*	1%	0%	-3%	?
Cc1nc(-c2ccc3c(c2)OCO3)cs1	-9%	-5%	-3%	4%	-5%	8
Cc1[nH]n(-c2ccccc2)c(=O)c1C(C[N+](=O)[O-])c1ccc(Cl)cc1 (configuration not stated)	4.1µM*	3.3µM*	16µM*	?	0%	-14
O=C(O)c1cnc(-c2ccccc2)nc1-c1ccccc1	-18%	1%	-10%	2%	7%	18
Cc1ccc(NC(=O)CSCC(=O)N2CCN(c3cccc(C(F)(F)F)c3)CC2)cc1	15µM*	?	-2%	16%	?	-6
Cn1ncc2c(Nc3cccc(Cl)c3)nc(Nc3cccc(Cl)c3)nc21	12µM*	16µM*	?	18µM*	?	-81*
Cc1nn(C)cc1/C=N/NC(=O)c1ccc2c(c1)OCO2	-9%	-2%	-3%	?	?	24
COc1cccc(CNc2ccc3[nH]c(=O)[nH]c3c2)c1OCc1ccc(F)cc1	?	-5%	-10%	7%	-10%	-27
COc1ccc(-c2ccc(SCC(=O)NC3CCCCC3)nn2)cc1OC	?	-27%	1%	-4%	?	-13
C=CC1=C(C(=O)O)N2C(=O)[C@@H](NC(=O)C(N=O)c3csc(N)n3)[C@H]2SC1 (some centres not stated)	/	/	-1%	-5%	/	/
O=[N+]([O-])c1cccc(S(=O)(=O)N2CCCCC2c2cccnc2)c1 (configuration not stated)	?	21µM*	0%	-17%	1%	4
CCc1ccccc1NC(=O)CSc1nc2c(oc3ccccc32)c(=O)n1-c1ccccc1	18µM*	23µM*	/	/	/	/
CN[C@H](C)C(=O)NC[C@H]1O[C@@H](n2cnc3c(N)ncnc32)[C@H](O)[C@@H]1O	-15%	0%	?	1%	1%	24
Cc1cc(C)cc(NC(=O)CSc2nc3c([nH]c4ccccc43)c(=O)n2-c2ccc(F)cc2)c1	21µM*	8.2µM*	/	/	/	/
SMILES	TDP1 cell noCPT	DT40 TDP1 CPT	SW480 rereplic	MCF10A rereplic	Chronic BCR inh	IL1B secr inh
O=C(Nc1cc(Cl)cc(Cl)c1)c1ccc(F)c(S(=O)(=O)N2CCN(c3ccccc3F)CC2)c1	7.3µM*	5.8µM*	/	/	1%	/
CC(C)=CCCC(C)CN1CCC(N2CCC(C(=O)NC(C)C)CC2)CC1 (configuration not stated)	16µM*	23µM*	?	4%	-10%	-25
COc1cc(OC)cc(C(=O)N/N=C/c2ccc(OC)c(COc3ccc(F)cc3)c2)c1	2.9µM*	2.3µM*	5.8µM*	5.8µM*	10µM*	32
Cn1cnc([N+](=O)[O-])c1Sc1ccc(C(C)(C)C)cc1	?	?	-10%	?	?	/
CCCCc1nn2c(=O)cc(COC(=O)C3CCCCC3)nc2s1	-16%	-25%	/	/	/	/
O=C(NCc1ccccc1)C(c1ccc(Cl)cc1)N(C(=O)c1csnn1)C1CC1 (configuration not stated)	-11%	?	29%	0%	4%	-14
COc1ccc(NC(=O)c2oc3ccc(S(=O)(=O)N4CCC5(CC4)OCCO5)cc3c2C)cc1	?	16µM*	-4%	?	?	-19
Cc1nc(SCC(=O)CC(=O)OC(C)C)c(C#N)c(C)c1C	?	21µM*	16%	-1%	?	-12
Cc1ccc(OCC(=O)Nc2ccc3c(c2)nc(CCN2CCCCC2)n3C)cc1	?	?	3%	-2%	5%	-61*
COc1ccc(/C=C/C(=O)Nc2ccccc2)cc1OC	12%	1%	-9%	-1%	?	?
COc1ccc(O)c(/C=N/Nc2nc3ccccc3[nH]2)c1	1%	18%	2%	-3%	?	18
Cc1ccc(-n2nc3c(=O)n(CCCC(=O)N4CCC(C(N)=O)CC4)nc(C)c3c2C)cc1	8%	6%	-5%	1%	0%	-22
O=C(NCC1CCCN(C(=O)NCc2ccccc2)C1)c1ccc2c(c1)OCO2 (configuration not stated)	-3%	5%	-45%	-15%	14%	14
Cc1ccc(NS(=O)(=O)c2ccc(C(=O)N3CCCCCCC3)cc2)cc1	?	23µM*	1%	9%	12%	-3
N#C/C(=C\C=C\c1ccccc1)c1nc(-c2ccc3c(c2)OCO3)cs1	-21%	-10%	4%	12%	-1%	11
